According to PubChem BioAssay (EPA / NIEHS):
Results filed as inconclusive are left out. Activity calls are given as the source filed them. Rule for the calls: active = hit-call score of the fitted dose curve at least 0.9, where 1 is the maximum; inconclusive = response in the unintended direction; inactive = score below 0.9.

Assay: ACEA_AR_antagonist_AUC_viability: ACEA Biosciences xCELLigence Real-Time Cell Analysis on Androgen Receptor Antagonism for Viability (AID 2283776);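 note: 22Rv1 human prostate cancer cells growing on impedance electrode plates; area under impedance growth curve at 80 h after dosing as viability; hits lower the growth signal relative to DMSO meaning cytotoxicity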
Summary of the method: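 Real-time electrical impedance tracks 22Rv1 proliferation after continuous compound exposure (top 100 uM final, 1:4 steps, 8 concentrations). The 80 h area-under-curve serves as the cytotoxicity readout relative to DMSO.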
With `CN(C)C(=O)C1(N2CCCCC2)CCN(CC[C@@]2(c3ccc(Cl)c(Cl)c3)CN(C(=O)c3ccccc3)CCO2)CC1` the AC50 was 11.5 µM (active). For `Cc1ncc(CO)c(CO)c1O`, the outcome was “inactive”. With `CCCCCCCC[Si](OCC)(OCC)OCC` the outcome was “inactive”. In the case of `Cc1oc2c(NC(=O)c3c(Cl)cccc3Cl)cccc2c1C(C)(C)O`, the AC50 is reported as 20.3 µM (active). With `CCCCOC(=O)CC(CC(=O)OCCCC)(OC(C)=O)C(=O)OCCCC` the outcome was “inactive”. In the case of `COCC(C)OCC(C)OCC(C)O` (configuration not stated), the outcome is reported as “inactive”. In the case of `NC(=O)c1nc(-c2cccc(-c3cc(F)ccc3OCC(F)(F)C(F)(F)F)c2)n[nH]1`, the AC50 is reported as 19.3 µM (active). With `CCCCCCCCCCCO` the AC50 was 85 µM (active). With `O=C(O)Cn1c(=O)n(Cc2ccc(Br)cc2F)c(=O)c2ccc(Cl)cc21` the outcome was “inactive”. For `c1ccc2ccccc2c1`, the outcome was “inactive”. With `c1ccc(C[n+]2cccc3ccccc32)cc1` the AC50 was 82.3 µM (active). For `O=C(OCCCCCCOC(=O)c1ccccc1)c1ccccc1`, the AC50 was 71.5 µM (active). With `CC1(C)NC(=O)N(c2ccc([N+](=O)[O-])c(C(F)(F)F)c2)C1=O` the AC50 was 68.9 µM (active). For `O=c1ccc2ccccc2o1`, the outcome was “inactive”. In the case of `CCCCOC(=O)c1ccc(O)cc1`, the AC50 is reported as 56.7 µM (active). For `COc1cccc([C@H](O)C2CCN(CCc3ccc(F)cc3)CC2)c1OC`, the AC50 was 35.7 µM (active). For `O=C(O)c1ccccc1C(=O)OCc1ccccc1`, the outcome was “inactive”. With `Cc1ccc(C(C)C)cc1` the outcome was “inactive”. For `CC[C@@H]1C[C@H](N(Cc2cc(C(F)(F)F)cc(C(F)(F)F)c2)C(C)=O)c2cc(C(F)(F)F)ccc2N1C(=O)OC(C)C`, the outcome was “inactive”. With `Clc1ccccc1C(c1ccccc1)(c1ccccc1)n1ccnc1` the AC50 was 14.7 µM (active). For `CC1=CC(=O)/C(=C(/C)O)C(=O)O1`, the outcome was “inactive”. For `Cc1cc2c(cc1C(F)(F)F)N(C(=O)Nc1ccc(Oc3cccnc3C)nc1)CC2`, the AC50 was 15.1 µM (active). With `CCCCCCCCCCCC[N+](C)(C)C` the AC50 was 9.45 µM (active). With `CN1C(=O)N(c2ccccc2Br)Cc2cnc(Nc3ccc4c(c3)OCC(CO)O4)nc21` (configuration not stated) the AC50 was 12.7 µM (active). For `OCCO`, the outcome was “inactive”. With `CCCCCCCCCCCCO` the outcome was “inactive”. With `CCCCCCCCN(C)CCCCCCCC` the outcome was “inactive”. With `Cc1cc(F)ccc1-c1cc(N2CC[C@@H](O)[C@H]2CO)ncc1N(C)C(=O)C(C)(C)c1cc(C(F)(F)F)cc(C(F)(F)F)c1` the AC50 was 10.1 µM (active). For `CCO[Si](CCCNC(N)=O)(OCC)OCC`, the outcome was “inactive”. For `CC(O)CC(C)(C)O` (configuration not stated), the outcome was “inactive”. In the case of `Cc1ccc2oc(CN(Cc3ccccc3)C(=O)Nc3c(F)cc(F)cc3F)c(-c3ccc(Cl)cc3)c2c1`, the AC50 is reported as 14.1 µM (active). With `O=c1[nH]sc2ccccc12` the AC50 was 7.87 µM (active). For `O=C1c2ccccc2C(=O)N1CCc1noc(-c2ccc(CN3CCCCCC3)s2)n1`, the AC50 was 6.41 µM (active). With `CCCCCCCCOc1ccc(C(=O)c2ccccc2)c(O)c1` the AC50 was 13.7 µM (active). For `Cc1cn([C@H]2C[C@H](N=[N+]=[N-])[C@@H](CO)O2)c(=O)[nH]c1=O`, the outcome was “inactive”. For `CC(C)(O)c1ccc(CNC(=O)c2cccnc2Oc2ccc3nonc3c2)cc1`, the outcome was “inactive”. For `O=C(O)c1ccccc1-n1cc(C(=O)O)c(=O)c2cc(Nc3c(F)cc(F)cc3Cl)c(Cl)cc21`, the outcome was “inactive”.
